A selection: hits, their analogues and other compounds. The true share with any hit is near 0.65%.
UGM FP inh: blocks M. tuberculosis UGM enzyme. P9WIQ1. purified UGM, fluorescence polarization probe displacement. inhibition, % at 10 µM. 320,000 tested, 0.06% active. AID 504406; in the data active = inhibition above about 10%, passing the limit was not always enough; inconclusive = no clear call, values can overlap the other calls
Target sequence (P9WIQ1 whole entry, looked up): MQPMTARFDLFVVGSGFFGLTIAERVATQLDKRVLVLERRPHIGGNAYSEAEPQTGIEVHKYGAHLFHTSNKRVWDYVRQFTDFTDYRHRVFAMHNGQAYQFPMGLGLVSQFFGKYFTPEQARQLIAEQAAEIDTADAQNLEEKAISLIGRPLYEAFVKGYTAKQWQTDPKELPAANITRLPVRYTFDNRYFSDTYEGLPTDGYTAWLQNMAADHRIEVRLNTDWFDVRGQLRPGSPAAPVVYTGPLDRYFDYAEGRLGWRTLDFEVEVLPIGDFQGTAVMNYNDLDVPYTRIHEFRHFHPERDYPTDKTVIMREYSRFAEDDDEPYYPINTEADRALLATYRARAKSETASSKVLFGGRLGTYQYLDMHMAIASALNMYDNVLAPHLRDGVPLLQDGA
TcdB GH inh: TcdB glycohydrolase inhibition | inhibition, % at 9.99 µM | P18177 | TcdB glycohydrolase enzymatic assay, plate reader | AID 652162 | 350,000 tested, 0.24% active; in the data active = inhibition above about 10%
PrP UTR inh: inhibition of PrP 5' UTR reporter expression; cell-based PrP 5' UTR mRNA reporter, plate reader; inhibition, % (no concentration beside the values); 340,000 tested, 0.35% active; in the data active = inhibition above about 52%; also: 0 = median of the neutral control wells
Y pestis TopoI: inhibitors of Yersinia pestis topoisomerase I. AID 504884. activity, % at 10 µM. Y. pestis Topo-I cleavage product accumulation, plate reader. 360,000 tested, 0.064% active; in the data active = activity above about 50%, passing the limit was not always enough; inconclusive = no clear call, values can overlap the other calls
BH1578 lux ind: inducers of Vibrio cholerae quorum light production without autoinducers; V. cholerae BH1578 lux reporter, luminescence, 6 h; activation, % at 18.7 µM; 350,000 tested, 0.16% active; in the data active = activation mostly above about 9.7%, no sharp cut-off; inconclusive = no clear call, values can overlap the other calls; inactive = mostly below about 3.7%
PrP UTR cherry: prion 5' UTR mRNA inhibition, cherry-pick retest. shares compounds with PrP UTR inh. cell-based prion protein 5' UTR reporter, plate reader. inhibition, % at 2.5 µM. 1,100 tested, 48% active; in the data active = inhibition above about 54%; inconclusive = no clear call, values can overlap the other calls
The depositor's hits bear a star; i = inactive; ? = inconclusive; . = no result shown.

SMILES | UGM FP inh | TcdB GH inh | PrP UTR inh | Y pestis TopoI | BH1578 lux ind | PrP UTR cherry
CCN1C=C(C(=O)c2ccccc2)C(=O)CC1 | . | 0 | 61* | 3 | -1 | 0
COc1ccc2c(c1)C(NC(C)=O)CCc1cc(OC)c(OC)c(OC)c1-2 (stereo not given) | . | 3 | 42 | 1 | i | .
C[C@@H]1CN([C@@H](C)CO)C(=O)Cc2cc(NS(=O)(=O)c3ccccc3)ccc2O[C@@H]1CN(C)S(C)(=O)=O | . | -2 | . | . | . | .
O=c1oc2ccccc2cc1-c1cn2cccnc2n1 | -1 | . | -20 | -6 | 0 | .
Cc1ccc(C(=O)Nc2ncc(Cc3ccc(SC(F)F)cc3)s2)cc1 | 0 | 2 | 62* | -11 | 0 | 89*
Cc1noc(C)c1NC(=O)NCC[C@H]1CC[C@@H](NC(=O)Cc2cccnc2)[C@H](CO)O1 | . | 0 | . | . | . | .
CC1CCOC(=O)C=CC=CC(=O)OC2CC3OC4C5OC5(C)C(O)CC4(COC(=O)C1O)C2(C)C31CO1 (stereo not given) | . | 1 | 82* | 2 | i | 92*
CCCc1nnc2n1N=C(c1ccc(OC)c(OC)c1)CS2 | 1 | 1 | 2 | 9 | i | .
Cc1ccc(SC(C)c2nc(-c3ccccc3)no2)cc1 (stereo not given) | -1 | . | 75* | 20 | -1 | -13
Cc1cc(C)c(S(=O)(=O)Nc2ccc3c4c(cccc24)CC3)c(C)c1 | -2 | . | 76* | -7 | 0 | 89*
O=C(C[C@@H]1CC[C@H](NC(=O)Nc2ccc(F)cc2)[C@H](CO)O1)NCCN1CCCC1 | . | -6 | . | . | . | .
C[C@H](CO)N1C[C@H](C)[C@H](CN(C)C(=O)Nc2ccc(F)cc2)Oc2ncc(C#CCN(C)C)cc2C1=O | . | 0 | . | . | . | .
Cc1nc(SCC(=O)Nc2nc3ccccc3s2)c(C#N)c(C)c1C | 0 | 0 | 93* | 3 | i | 93*
COc1ccccc1NC(=O)c1cc2c(CO)cnc(C)c2oc1=Nc1ccc(OC)c(OC)c1 | -1 | 1 | -1 | -8 | i | .
CC12CCC(O)CC1CCC1C2CCC2(C)C(C3=CC(=O)OC3)CCC12O (stereo not given) | . | 1 | 79* | 6 | 6 | 82*
CCc1ccc(-c2cn3nc(C)c(C)nc3n2)cc1 | -1 | . | 85* | 8 | 0 | 36
C=CCN1C(=O)c2cccc3c(N4CCCCC4)ccc(c23)C1=O | 7 | 1 | -5 | 5 | 0 | .
CC(O)C1C=CC=CC(=O)OC2CC3OC4C5OC5(C)C(O)CC4(COC(=O)C(O)C(C)CCO1)C2(C)C31CO1 (stereo not given) | . | 1 | 70* | 0 | i | 83*
COc1cc(C2c3cc4c(cc3CC3COC(=O)C32)OCO4)cc(OC)c1OC (stereo not given) | . | 0 | 55 | 7 | 0 | .
CO[C@H]1CN(C)C(=O)c2ccc(NC(=O)c3cnccn3)cc2OC[C@H](C)NC[C@@H]1C | . | 0 | . | . | . | .
CO[C@@H]1CN(C)C(=O)c2ccc(NC(=O)C3CC3)cc2OC[C@@H](C)N(C(=O)c2ccccc2)C[C@H]1C | . | 2 | . | . | . | .
COC1C(O)C(C)OC(OC2CCC3(C)C(CCC4C3C(O)CC3(C)C(C5=CC(=O)OC5)CCC43O)C2)C1O (stereo not given) | . | -10 | 87* | -1 | -6 | 82*
O=c1[nH]cnc2c1ncn2[C@@H]1O[C@H](CO)[C@@H](O)[C@H]1O | . | 1 | 79* | -6 | i | -7
Cc1cccc(N=C2NC(=O)CS2)c1 | -1 | . | -23 | 5 | . | .
O=C(Nc1ccc(-c2nc3ccccc3o2)cc1)C1CCCO1 (stereo not given) | -1 | . | -111 | 11 | i | .
CN(C)C(=O)C[C@H]1C[C@@H]2c3cc(NC(=O)NC4CCCC4)ccc3O[C@@H]2[C@H](CO)O1 | . | 0 | . | . | . | .
Brc1ccc(N=Nc2ccc3ccccc3n2)cc1 | -3 | -1 | 82* | -11 | i | 80*
CC1CCc2nc(NC(=O)c3ccco3)sc2C1 (stereo not given) | 0 | . | 57* | 4 | 0 | 54*
C[C@]12CC[C@H](O)C[C@H]1CC[C@@H]1[C@@H]2CC[C@]2(C)[C@@H](C3=CC(=O)OC3)CC[C@]12O | 0 | 2 | 77* | 2 | -1 | 84*
CCN(CC)C1CCCCC1NS(=O)(=O)c1ccc(Cl)cc1 (stereo not given) | 0 | 2 | 80* | -2 | 0 | -8

Compound activity from PubChem.
